Measured values as given in PubChem BioAssay (NCATS).
Results filed as inconclusive are left out. Unmarked numbers belong to inactive results. Calls of active or inactive are those of the source. Calls come from the whole dose curve; as a rule, active = well fitted curve in the direction sought with a large enough effect in the signal ratio, with a control signal flat (not every such curve was filed as active); inconclusive = small, poorly fitted or top-dose-only effect, or effect the other way, or a change in a side signal; inactive = no such curve, though single readings can be large or run the other way; the % refers to the signal ratio.

target: Tyrosine-protein phosphatase non-receptor type substrate 1 (Homo sapiens) + Leukocyte surface antigen CD47 (Homo sapiens) (UniProt P78324+Q08722); test: CD47-SIRPalpha protein protein interaction - LANCE assay qHTS validation (AID 1347057); conditions: Recombinant CD47-His / biotin-SIRPalpha, TR-FRET ratio; series mostly up to 38.3 µM; activity change, negative = inhibition: at the top concentration; for activity change, negative = inhibition: 0% is about no effect
Sequence (P78324 whole entry, looked up, the tested form may be a part): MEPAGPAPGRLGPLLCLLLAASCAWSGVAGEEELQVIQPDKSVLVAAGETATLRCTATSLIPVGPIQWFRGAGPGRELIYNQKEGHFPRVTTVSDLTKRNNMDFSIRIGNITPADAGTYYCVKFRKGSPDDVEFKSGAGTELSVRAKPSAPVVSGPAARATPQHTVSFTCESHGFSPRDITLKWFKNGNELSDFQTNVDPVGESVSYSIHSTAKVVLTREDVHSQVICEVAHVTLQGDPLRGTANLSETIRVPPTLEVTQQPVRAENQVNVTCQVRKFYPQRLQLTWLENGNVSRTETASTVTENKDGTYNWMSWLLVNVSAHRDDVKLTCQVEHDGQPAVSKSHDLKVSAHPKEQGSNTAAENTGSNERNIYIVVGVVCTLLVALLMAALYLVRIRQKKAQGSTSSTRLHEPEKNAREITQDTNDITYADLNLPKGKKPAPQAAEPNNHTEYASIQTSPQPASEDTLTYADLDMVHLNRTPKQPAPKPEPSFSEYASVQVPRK
Sequence (Q08722 whole entry, looked up, the tested form may be a part): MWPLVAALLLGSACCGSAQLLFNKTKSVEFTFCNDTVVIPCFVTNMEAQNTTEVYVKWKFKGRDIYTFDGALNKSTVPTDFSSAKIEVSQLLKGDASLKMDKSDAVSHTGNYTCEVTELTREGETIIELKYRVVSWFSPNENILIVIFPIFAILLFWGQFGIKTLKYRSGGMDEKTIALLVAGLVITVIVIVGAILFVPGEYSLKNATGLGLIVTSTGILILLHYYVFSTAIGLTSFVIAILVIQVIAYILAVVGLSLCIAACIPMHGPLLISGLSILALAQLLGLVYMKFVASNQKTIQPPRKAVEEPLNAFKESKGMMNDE
How it was run: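 Inhibition of soluble CD47/SIRPalpha ectodomain association by titrated compounds, measured as 665/615 nm time-resolved FRET ratio after sequential 30 min room-temperature incubations.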
Potency is the fitted concentration of half-maximal effect.

Structure (SMILES)	activity change, negative = inhibition [%]	Potency
O=C(c1cc(O)c(O)c([N+](=O)[O-])c1)c1ccccc1F	4.78	–
OCC1O[C@H](O)C(Cl)C(O)C1O (some centres not stated)	1.06	–
Clc1ccc(N2CCN(Cc3cc4ccccn4n3)CC2)cc1	0.222	–
NC[C@@H]1O[C@H](C23CC4CC(CC(C4)C2)C3)Cc2c1ccc(O)c2O	0.583	–
Brc1c(Br)c(Br)c2n[nH]nc2c1Br	0.259	–
O=S(=O)(c1cccc2c(I)cccc12)N1CCCNCC1	2.05	–
O=C(O)CNC(=O)C(CS)Cc1ccccc1 (configuration not stated)	0.264	–
CC1(C)CCC=[N+]1[O-]	0.0197	–
COc1cc2c(CCNC(C)=O)c[nH]c2cc1Cl	3.04	–
Fc1cccc(/C=N/N=C/c2cccc(F)c2)c1	-0.225	–
O=C(O)c1cc(=O)c2ccccc2[nH]1	0.923	–
O=P(O)(O)C(Cl)(Cl)P(=O)(O)O	0.118	–
Cn1ncc(S(=O)(=O)Cc2ccccc2)c(Br)c1=O	3.4	–
O=Nc1ccc2oc(=O)ccc2c1	1.36	–
OCC1O[C@H]([S-])[C@H](O)[C@@H](O)[C@@H]1O.[Au+] (some centres not stated)	–	5.85 µM (active)
O=C(/C=C/c1ccc(O)cc1)c1ccc(O)cc1O	3.33	–
Fc1ccc(C(OCCCc2cnc[nH]2)c2ccc(F)cc2)cc1	-0.791	–
CN1CCc2cc(NC(=O)Nc3cccnc3)ccc21	1.89	–
O=c1[nH]c2cc(C(F)(F)F)ccc2n1-c1cc(C(F)(F)F)ccc1O	0.211	–
CCCCCCCCCCCCCCCCCC(=O)OC(CC(=O)O)C[N+](C)(C)C (configuration not stated)	1.01	–
Cc1cc(NC2CCCCC2)nc(-n2nc(C)cc2C)n1	0.421	–
N#C/C(=C\c1ccc(-c2cc(Cl)ccc2Cl)o1)C(=O)Nc1cccc2ncccc12	-2.71	–
